These results are taken from PubChem BioAssay (NCI).

Common to all, as to assay: NCI-60 one-dose screen, 48 h (100 = growth as untreated, 0 = no growth, -100 = all killed)
Common to all, as to details: 10 µM

For assay [1], the system named is NCI-H23 lung.
The test system of assay [2] is NCI-H226 lung.
Assay [3] concerns NCI-H460 lung.
The test system of assay [4] is HOP-92 NSCLC.
The subject of assay [5] is NCI-H522 lung.
Assay [6] relates to A549/ATCC NSCLC.
Assay [7] relates to 786-0 renal.
Assay [8] relates to COLO 205 colon.
Assay [9] deals with DU-145 prostate.
Assay [10] has as its system K-562 leukemia.
In assay [11] the test system is MALME-3M melanoma.
The subject of assay [12] is MDA-MB-231 breast.
Assay [13] has as its system RXF 393 renal.
Assay [14] has as its system SF-268 CNS.
The test system of assay [15] is SF-539 CNS.
Assay [16] has as its system UACC-257 melanoma.
In assay [17] the test system is M14 melanoma.
For assay [18], the system named is SF-295 CNS.
The subject of assay [19] is HOP-62 NSCLC.

About 83,000 compounds went through this panel and 20% of them were active in at least one assay; those are over-represented in the sample as a whole.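 Cells were grown in 96-well plates and exposed to the test compound at a single concentration for 48 hours; results are reported as percent growth, with values below 10 considered active.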 A number with no mark means an inactive call. The source made the active and inactive calls.

For the compound `COc1ccc(-c2nn(-c3cccc(Cl)c3)cc2C=C(C#N)C#N)cc1`, the growth was -45.2% (active) in assay [1]; 25.4% in assay [2]; 1.56% (active) in [3]; 11% in assay [4]; -12.1% (active) in [5]; 19.1% in [6]. The growth is -8.39% (active) in assay [7]; -9.68% (active) in [8]; 3.57% (active) in assay [9]; -13.2% (active) in assay [10]; 17.7% in assay [11]; -40.3% (active) in [12]. Further, the growth is -5.72% (active) in [13]; 13.3% in assay [14]; 2.34% (active) in assay [15]; 38.5% in [16]; -18% (active) in assay [17].

For the compound `COc1ccccc1-n1c(-c2csc(NC(C)=O)n2)n[nH]c1=S`, the growth in assay [1] is 93.1%; in [2], 96.7%; in assay [3] it was 109%; in assay [4] it was 96%; in assay [5], 82.5%; in assay [6], 100%. Also, the growth in assay [7] is 97.2%; in [8], 115%; in assay [9] it was 119%; in assay [10] it was 87.5%; in [11], 109%; in assay [12], 121%. The growth in assay [13] was 102%; in assay [14], 111%; in [15], 112%; in [16], 98.1%; in assay [17], 98%.

Regarding `COc1ccc(-c2nn(-c3cccc(Cl)c3)cc2-c2cc(-c3ccccc3)[nH]c(=O)c2C#N)cc1`, the growth in assay [1] is 26.6%; in [2], 24%; in [3], 31.6%; in [4], -28% (active); in assay [5], 44%; in assay [6] it was 39.7%. Also, the growth was 6.65% (active) in assay [7]; 60.7% in assay [8]; 47.1% in assay [9]; 44.9% in [10]; 24.7% in [11]; -8.6% (active) in [12]. Further, the growth in [13] is -25.6% (active); in [14], 34.8%; in assay [18] it was -36% (active); in assay [15], -45.9% (active); in assay [16], 75.5%; in assay [17], 32.5%.

As to `CN(C)c1ncnc2c1nnn2C1OC(CO)C(O)C1O` (centres undefined), the growth in assay [1] was 4.79% (active); in [2] it was 39.9%; in assay [19] it was 32.7%; in [4], 19.6%; in assay [5] it was -25.2% (active); in [6] it was 36.3%. The growth in assay [7] was 17.2%; in [8], -80.9% (active); in assay [9], 15.9%; in [11] it was -10.4% (active); in assay [12] it was 36.5%; in assay [13], -2.59% (active). For the same compound, the growth in assay [14] was 24.9%; in [18], 6.4% (active); in [15], -2.72% (active); in [16] it was 11.8%; in [17], -13.2% (active).

In the case of `O[C@@H]1CO[C@H]2[C@@H]1OC[C@@H]2O`, the growth in [1] was 109%; in assay [2], 109%; in [19], 107%; in assay [4], 108%; in assay [5], 111%; in assay [6], 96.9%. Moreover, the growth in assay [7] is 109%; in [8], 119%; in assay [9], 108%; in assay [10], 124%; in assay [12], 92.5%; in assay [13], 125%. The growth was 108% in assay [14], 106% in assay [15], 103% in assay [16] and 103% in [17].

Consider `CN1CCN(c2cc3c(cc2F)c(=O)c(C(=O)O)cn3-c2ccc(F)cc2)CC1`, for which the growth was 95.8% in assay [1]; 100% in assay [2]; 98.5% in [3]; 118% in [4]; 102% in assay [6]; 97.6% in [7]. In addition, the growth is 107% in [8]; 118% in assay [9]; 96.3% in [11]; 109% in assay [12]; 116% in assay [13]; 93.2% in [14]. In addition, the growth in assay [18] was 99.8%; in [15] it was 99.7%; in assay [16], 105%; in [17] it was 93%.

Consider `Cc1cc(O)ccc1C1=NN(c2ccc(S(C)(=O)=O)cc2)C(=O)CC1`, for which the growth in assay [1] was 32.9%; in assay [2], 93.3%; in assay [3], 73.1%; in [4], 92.8%; in assay [5], 2.39% (active); in assay [6] it was 72.2%. The growth in [7] is 84.1%; in assay [8], 65.8%; in [9], 92.2%; in assay [10] it was 20.6%; in assay [11] it was 52.7%; in assay [12] it was 74.8%. Also, the growth in assay [13] was 81.2%; in assay [14] it was 80.3%; in assay [18], 32.1%; in assay [15], 73.8%; in [16], 93%; in assay [17], 49.2%.

With `CCCCCCCCCCCC[n+]1c(C)cc(N)c2ccccc21`, the growth is -36.8% (active) in assay [1]; 11.1% in assay [2]; 3.61% (active) in assay [19]; -6.03% (active) in [4]; -29.7% (active) in assay [5]; 57% in assay [6]. Also, the growth in assay [7] was 0.277% (active); in assay [8], -66.7% (active); in assay [9], 24.2%; in assay [10], -39.5% (active); in assay [12], -3.36% (active); in assay [13], -27.7% (active). The growth was 19.6% in [14]; -1.01% (active) in [18]; 16.5% in assay [15]; -17.8% (active) in assay [16]; -33.5% (active) in assay [17].

With `O=C(Nc1cc([N+](=O)[O-])c2[nH]c(=O)c3ccccc3c2c1)C(F)(F)F`, the growth was 81.8% in [1]; 93.4% in [2]; 38.4% in [3]; 112% in assay [4]; 77.2% in assay [5]; 62% in assay [6]. Moreover, the growth was 88.8% in assay [7]; 88.5% in assay [8]; 97.1% in [9]; 84.6% in assay [10]; 83.7% in [11]; 88.6% in [12]. The growth in [13] was 76.7%; in [14], 86.7%; in assay [18], 80.8%; in assay [15], 93.6%; in assay [16], 93.4%; in assay [17], 107%.
